TRb-SRC2 inh – inhibitors of human thyroid hormone receptor beta-SRC2 interaction; P10828; TRbeta-SRC2 peptide binding, fluorescence polarization; receptor liganded with 1 µM T3; Potency, µM (highest dose often 106 µM), inactives show top-dose activity change, negative = inhibition, actives largely listed as inhibitors; 280,000 compounds, 0.065% hits;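 further: potency means the concentration at half of the fitted maximal effect; plate controls were bound peptide for no effect and peptide without receptor for full effect; nearly all actives have a fitted effect of over 50% in size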
Target sequence (P10828 whole entry, looked up): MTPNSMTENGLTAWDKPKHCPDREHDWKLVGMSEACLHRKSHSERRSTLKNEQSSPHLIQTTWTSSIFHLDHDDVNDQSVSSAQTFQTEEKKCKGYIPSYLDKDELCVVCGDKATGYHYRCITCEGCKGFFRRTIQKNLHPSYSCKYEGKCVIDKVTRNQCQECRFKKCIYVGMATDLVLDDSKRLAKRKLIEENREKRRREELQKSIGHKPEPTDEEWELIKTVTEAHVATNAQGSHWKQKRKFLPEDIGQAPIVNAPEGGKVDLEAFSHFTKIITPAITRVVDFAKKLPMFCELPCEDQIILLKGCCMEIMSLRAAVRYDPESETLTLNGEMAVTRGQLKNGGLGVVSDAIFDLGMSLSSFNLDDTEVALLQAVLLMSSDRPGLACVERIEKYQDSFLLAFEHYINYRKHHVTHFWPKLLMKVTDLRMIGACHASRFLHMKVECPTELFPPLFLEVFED
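A fluorescence polarization screen tested compounds at multiple concentrations against complex formation between 0.6 uM TRb ligand-binding domain and 20 nM Texas Red SRC2 peptide, with 1 uM T3 present; readout after 5 hr.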
NPSR antag – antagonists of human neuropeptide S receptor cAMP signaling; CHO-NPSR cells, cAMP TR-FRET, antagonist mode; 220,000 compounds, 1% hits; Potency, µM (titrated, usually from 38.3 µM), for inactives: top-dose activity change, negative = inhibition, most hits filed as inhibitors; Q6W5P4; AID 1461; further: potency means the concentration at half of the fitted maximal effect; on the % scale 0 is the no-effect control and ±100 the full control effect; nearly all actives have a fitted effect of over 50% in size
Coupling enz – counter-screen for Giardia aldolase inhibitors: coupling enzyme system; activity change, negative = inhibition, % at 58.2 µM, hits read low; coupling enzyme system counterscreen, AmpLite Red fluorescence; AID 2472; 290,000 compounds, 0.67% hits; in the data active means activity change below about -30%; further: on the % scale 0 is the no-effect control and ±100 the full control effect
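Activity here indicates interference with the coupling reaction, not aldolase inhibition. Compounds at 57.5 uM final met coupling enzymes for 10 min at RT; substrate and AmpLite Red detection followed, with a 525/598 nm fluorescence read after 20 min.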
TSHR antag – human thyrotropin receptor antagonism. P16473. TSHR-expressing cells, TSH-stimulated cAMP HTRF, 2 h; active compounds read low. activity change, negative = inhibition, % at 11.5 µM. 330,000 compounds, 0.2% hits. AID 504810;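 active means activity change below a set negative limit, meaning inhibition stronger than a set level, cut at about -70% in these data; inconclusive means activity change between two set negative limits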; further: on the % scale 0 is the no-effect control and ±100 the full control effect
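Freshly harvested TSHR cells receive pin-tooled compound, then EC80 TSH at 4nM final. After 2 hours at 37 deg C, antibody in lysis buffer and cAMP-d2 are added; 30 minutes at ambient temperature precede the HTRF read.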
TR SRC2 fluor cs – alters Texas Red total fluorescence, flagging assay interference; AID 1479; 280,000 compounds, 0.29% hits; Potency, µM (series often up to 106 µM), without a hit: at the top dose fluorescence change, negative = quenching; TRb/SRC2 Texas Red total fluorescence interference; active means well fitted curve in either direction with a large enough effect; inconclusive means small, poorly fitted or top-dose-only effect; further: potency means the concentration at half of the fitted maximal effect; on the % scale 0 is the no-effect control and ±100 the full control effect
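Human TRβ ligand-binding domain (0.6 uM) and Texas Red SRC2 peptide (20 nM) in Tris buffer with 1 uM T3 and 5% DMSO were incubated with pinned compound for 5 hr at ambient temperature. Total fluorescence was computed as S + 2P (555/632 nm).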
TCR act – activators of T cell receptors | primary human leukocytes, anti-CD3, IL-2 HTRF, 48 h | Potency, µM (series often up to 9.22 µM), inactives show at the top dose activation of IL-2 secretion, actives largely listed as activators | 330,000 tested, under 10 active | AID 504894; further: % of control where 0% means no effect
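HTRF read-out of IL-2 secretion: europium cryptate donor excited at 320nm, d2 acceptor emission at 665nm. Cells were primary human leukocytes incubated 48 hr with compounds and a-CD3 beads, supplying TCR signal only.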
The depositor's hits bear a star; ? = inconclusive; · = no result given; ! = a repeat was not active; [ ] = another dose, or the depositor's remark. In the library only some 1% were active in any assay of this set; here they are far more common. Unless noted, the call rests on the fitted dose curve; in most records, active means well fitted curve in the direction sought with a large enough effect; inconclusive means small, poorly fitted or top-dose-only effect, or another doubt; inactive means no such curve, though single readings can be large; an effect the other way counts as inactive or inconclusive.

SMILES | TRb-SRC2 inh | NPSR antag | Coupling enz | TSHR antag | TR SRC2 fluor cs | TCR act
CC1CCCCC1NC(=O)Nc1ccccc1 (centres undefined) | 1%[201 µM] | · | · | · | 3%[201 µM] | ·
COc1ccc(CCN)cc1O | 5% | 4%[46.1 µM] | · | · | 0% | 9%
CSC(=O)c1c(C(F)F)nc(C(F)(F)F)c(C(=O)SC)c1CC(C)C | 1%[201 µM] | · | · | · | 1%[201 µM] | ·
COc1ccccc1N1C(=O)NC(=O)/C(=C/c2ccc3c4c(cccc24)CC3)C1=O | -6% | 10µM* | -3 | 20 | -4% | 7%[46.1 µM]
CCOP(=O)(NC(C)C)Oc1ccc(S(C)(=O)=O)c(C)c1 (centres undefined) | -1%[201 µM] | · | · | · | -3%[201 µM] | ·
CNC(=O)O/N=C/C(C)(C)S(C)(=O)=O | 1%[201 µM] | · | · | · | 2%[201 µM] | ·
CC(c1ccc(O)cc1)(c1ccc(O)cc1)c1ccc(O)cc1 | 5%[201 µM] | · | · | · | -3%[201 µM] | ·
CCOP(=S)(OCC)Oc1ccc(S(C)=O)cc1 (centres undefined) | -5%[201 µM] | · | · | · | -1%[201 µM] | ·
S=C1CN=C(c2ccccc2)c2cc(Cl)ccc2N1 | -9% | 13µM* | -1 | 0 | 2% | 4%[46.1 µM]
CN/C(=N\[N+](=O)[O-])NCc1cnc(Cl)s1 | 4%[201 µM] | · | · | · | 1%[201 µM] | ·
CCOC(=O)c1cc(CC)sc1/N=C/c1c(O)[nH]c(=S)[nH]c1=O | -7% | 16% | -88* | -2 | 0% | -5%[46.1 µM]
CCCNC(=O)c1c(N)n(CC2CCCO2)c2nc3ccccc3nc12 (centres undefined) | ? | -13%[46.1 µM] | -51* | -2 | -5% | ·
Clc1cccc(N2CCNCC2)c1 | 8.9µM*! | 5%[46.1 µM] | -1 | 0 | 28µM*![fluorescent] | 5%
COCCCn1c(N)c(C(=O)NCCC(C)C)c2nc3ccccc3nc21 | 3% | 10µM* | -46* | -8 | 4% | 5%
COC(=O)N(OC)c1ccccc1COc1ccn(-c2ccc(Cl)cc2)n1 | -5%[201 µM] | · | · | · | 2%[201 µM] | ·
CCC[CH2][Sn]([CH2]CCC)[CH2]CCC | 1%[201 µM] | · | · | · | 2%[201 µM] | ·
Cc1cc(C)cc(N2C(=O)NC(=O)/C(=C\c3cccn3-c3ccc(Cl)cc3)C2=O)c1 | -6% | 5µM* | 2 | 12 | -3% | -2%
C[C@@H]1O[C@@H](O[C@@H]2C=C3CC[C@@H]4C(CC[C@]5(C)[C@@H](c6ccc(=O)oc6)CC[C@]45O)[C@@]3(C)CC2)[C@H](O)[C@H](O)[C@H]1O (some centres undefined) | · | · | · | -78* | · | 1%
C[C@@H]1O[C@@H](O[C@H]2CC[C@@H](O[C@H]3[C@H](O)C[C@H](c4ccc5c(c4O)C(=O)C4=C(C5=O)[C@@]5(O)C(=O)C[C@](C)(O[C@H]6CC[C@H](O[C@H]7C=CC(=O)[C@H](C)O7)[C@H](C)O6)C[C@@]5(O)C=C4)O[C@@H]3C)O[C@H]2C)C=CC1=O | 18% | · | -74* | · | 1% | ·
N#C/C(=C\c1ccc(O)cc1)C(=O)O (tested in a mixture with another compound) | · | · | · | · | · | -13%
CC(=NC#N)N(C)Cc1ccc(Cl)nc1 | -9%[201 µM] | · | · | · | -2%[201 µM] | ·
CCOC(=O)Cn1cc(C(=O)c2ccccc2F)c2ccccc21 | 9% | ? | 0 | 7 | 1% | ·
CN1CCc2cc3c(c4c2[C@H]1Cc1ccccc1-4)OCO3 | -17% | · | -33* | · | 7% | ·
C[N+]1(C)[C@@H]2CC[C@H]1CC(OC(=O)C(c1ccccc1)c1ccccc1)C2 (some centres undefined) | · | · | 2 | -2 | · | 1%
CCOC(=O)c1c(-n2c(C)cc(/C=C3/C(=O)NC(=O)N(CC)C3=O)c2C)sc2c1CCCC2 | · | · | · | · | · | 3%
C[Si](Cn1cncn1)(c1ccc(F)cc1)c1ccc(F)cc1 | -1%[201 µM] | · | · | · | -1%[201 µM] | ·

Compound activity deposited in PubChem BioAssay by National Center for Advancing Translational Sciences (NCATS).
